Our source for the Potency values is PubChem BioAssay (NCATS).

Inconclusive results are not listed. Entries that show only a call come without a potency. Active and inactive are the calls of the source. The call rests on the fitted dose curve; in most records, active means well fitted activation curve with a large enough effect; inconclusive means small, poorly fitted or top-dose-only effect; inactive means flat fitted curve, though single readings scatter.
Potency means the concentration at half of the fitted maximal effect.

The nature of the assay: Primary redox qHTS assay for identification of artifact compounds. (AID 1845223). The note with it: Amplex Red/HRP redox cycling with DTT, fluorescence; series mostly up to 53.8 µM. An outline of the steps:
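Amplex Red (25 uM) and HRP (250 mU/mL) in HBSS, with compounds for 15 min, then 250 uM DTT for 30 min, room temperature, dark. Fluorescence 525/598 nm read; normalized to DMSO and 10 uM DA3003; Hill fit.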
For orientation: In qHTS, concentration-response curves come from the screen itself.
As for `COc1cccc(N2CCN(C3=Nc4c(F)cccc4[C@H](CC(=O)O)N3c3cc(C(F)(F)F)ccc3OC)CC2)c1`, the Potency entry is “inactive”.
For `COc1ccc2c(c1)C(C(=O)N(Cc1ccc(N(C)C)cc1)c1ccc(C(C)C)cc1)CCC2` (stereo unspecified), the Potency result is “inactive”.
Consider `C=CC(=O)Nc1ccc(CN2C(=O)N(c3cc(OC)cc(OC)c3)Cc3cnc(Nc4ccc(N5CCN(C)CC5)cc4)nc32)cc1`, for which the Potency result was “inactive”.
`CCCN1CCC=C(c2cc(-c3ccc(C)cc3)no2)C1`: the Potency result is “inactive”.
As for `C=C1C(=O)O[C@H]2/C=C(/C)[C@@H](OC(C)=O)C/C=C(\C)C[C@@H](OC(=O)/C(=C/C)COC(=O)/C(=C/C)CO)[C@@H]12`, the Potency entry is “inactive”.
Regarding `CC(=O)O[C@@]12CO[C@@H]1C[C@H](O)[C@@]1(C)C(=O)[C@H](O)C3=C(C)[C@@H](OC(=O)[C@H](O)[C@@H](NC(=O)OC(C)(C)C)c4ccccc4)C[C@@](O)([C@@H](OC(=O)c4ccccc4)C12)C3(C)C` (stereo partly specified), the Potency result is “inactive”.
Consider `COC1CC(=O)C23C(=O)NC(CC(C)C)C2C(C)C(C)=CC3/C=C(\C)CCCC1O` (stereo unspecified), for which the Potency entry was “inactive”.
As to `C=C[C@@]12COC(=O)C(=C)[C@@H]1[C@@H](O)[C@H](C(=C)C(=O)OC)[C@@H](O)C2`, the Potency entry was “inactive”.
As for `C[C@H](Oc1cc(-n2cnc3ccc(CN4CCN(C)CC4)cc32)sc1C(N)=O)c1ccccc1C(F)(F)F`, the entry is “inactive”; as for `CO[C@H]1C[C@@H]2CC[C@@H](C)[C@@](O)(O2)C(=O)C(=O)N2CCCC[C@H]2C(=O)O[C@H]([C@@H](C)C[C@@H]2CC[C@@H](O)[C@H](OC)C2)CC(=O)[C@H](C)/C=C(\C)[C@@H](O)[C@@H](OC)C(=O)[C@H](C)C[C@H](C)/C=C/C=C/C=C/1C`, “inactive”.
As to `O=C(Nc1ccc(Cl)cc1)Nc1cccc(-c2cccc(N3CCCC3)n2)c1`, the Potency entry is “inactive”.
For `NC(=O)CCCSc1nc(N)nc(-c2c(Cl)cc3c4c(cccc24)COC3)n1`, the Potency entry is “inactive”.
For `Cc1nc2c(C(F)(F)F)cccc2nc1-c1ccc(-c2cccc(S(C)(=O)=O)c2)cc1`, the Potency result is “inactive”.
On to `Fc1ccc(-c2cncc(CN3CCN(c4cccc5c4OCCO5)CC3)c2)cc1`, for which the Potency entry is “inactive”.
Take `CN(C)c1ccc(NC(=O)NS(=O)(=O)c2ccc(Cl)cc2)cc1`: the Potency is 3.36 µM (active).
Regarding `CNc1cccc(CCOc2ccc3c(c2)CN(CC(F)(F)F)C(=O)[C@H](CC(=O)O)C3)n1`, the Potency entry is “inactive”.
As to `COc1cc(-c2cn(C3CCc4c(F)cccc4N(CC(F)(F)F)C3=O)nn2)ccc1-n1cnc(C)c1` (stereo unspecified), the Potency entry was “inactive”.
As for `CC(=O)O[C@H]1C[C@@](O)(C(C)C)[C@@H]2[C@@H](OC(=O)c3ccc(O)cc3)CC(C)=CC[C@@]12C`, the entry is “inactive”.
Regarding `Cc1ccc(C(C)C)c(O[C@@H]2O[C@H](CO)[C@@H](O)[C@H](O)[C@H]2O)c1`, the Potency result is “inactive”.
With `COc1ccc(-c2ccc3c(N4CCOCC4C)nc(N4CCOCC4C)nc3n2)cc1CO` (stereo unspecified), the Potency result was “inactive”.
For `O=C(NS(=O)(=O)c1ccc(Br)s1)c1ccc(Cl)cc1Cl` the value was “inactive”.
Regarding `CC(C)=C1C[C@@]2(C)C(=CC1=O)CC[C@@H](OC(=O)/C(C)=C/CO)[C@@H]2C`, the Potency entry was “inactive”.
With `CNC(C)C(=O)NC(C(=O)N1CCCC1C(=O)Nc1snnc1-c1ccccc1)C1CCCCC1` (stereo unspecified), the Potency result is “inactive”.
Regarding `C=C(C(=O)OC)[C@@H]1CC=C2C=CC(=O)[C@H](C)[C@@]2(C)C1`, the Potency entry is “inactive”.
In the case of `Cc1ccc(-c2c(C(=O)CCl)n(CCCO)c3ncnc(N)c23)cc1`, the Potency is 15 µM (active).
For `Cc1ccc(OC[C@H](O)[C@H](C)NC(C)C)c2c1CCC2` the value was “inactive”.
